Hits are enriched below; roughly 0.88% of the tested compounds scored in any of these assays.
GCN5L2 inh: qHTS Assay for Inhibitors of GCN5L2 | Histone acetyltransferase KAT2A (Homo sapiens), Q92830 | GCN5L2 HAT assay, ThioGlo1 CoA-SH fluorescence | Potency, µM (highest dose often 58.9 µM), for inactives: at the top dose activity change, negative = inhibition, usual class: inhibitors | hit rate 0.21% among 390,000 | AID 504327, 2011; further: on the % scale 0 is the no-effect control and ±100 the full control effect
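Enzyme at 20nM final was mixed with library compounds for 15 min at room temperature. Peptide H3(1-25) at 75uM, acetyl-CoA at 70uM and ThioGlo1 at 50uM were then added. Plates were read immediately and after 20 min (Ex340nm/Em540nm).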
BLM inh: qHTS Assay for Inhibitors of Bloom's syndrome helicase (BLM); RecQ-like DNA helicase BLM (Homo sapiens), P54132; recombinant BLM DNA unwinding, fluorescence dequenching; Potency, µM (series often up to 56.1 µM), for the others: at the top dose activity change, negative = inhibition, hits mostly inhibitors; hit rate 0.2% among 350,000; AID 2528, 2010;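 further: plate controls were vehicle for no effect and no enzyme for full effect; nearly all actives have a fitted effect of over 35% in size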
WRN inhibitor: qHTS for Inhibitors of WRN Helicase; AID 651768, 2012; hit rate 0.46% among 360,000; Potency, µM (titrated, usually from 114 µM), inactives show at the top dose activity change, negative = inhibition, usual class: inhibitors; WRN helicase unwinding, fluorescent forked duplex, kinetic; Bifunctional 3'-5' exonuclease/ATP-dependent helicase WRN (Homo sapiens), Q14191; further: on the % scale 0 is the no-effect control and ±100 the full control effect; nearly all actives have a fitted effect of over 55% in size
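Fluorescence dequenching readout, ex 525 nm/em 598 nm, kinetic mode: forked duplex DNA (100 nM final) with adjacent fluorophore and quencher unwound by WRN (20 nM final) with 2 mM ATP. Compound preincubation 15 min, room temperature.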
RECQ1 inh: qHTS Assay for Inhibitors of RecQ-Like Dna Helicase 1 (RECQ1). RECQ1 DNA unwinding, red fluorescence kinetic read. Potency, µM (series often up to 57.3 µM), inactives show at the top dose activity, negative = inhibition, actives largely listed as inhibitors. hit rate 0.54% among 240,000;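 further: plate controls were vehicle for no effect and no enzyme for full effect; nearly all actives have a fitted effect of over 30% in size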
Target sequence (P46063 whole entry, looked up): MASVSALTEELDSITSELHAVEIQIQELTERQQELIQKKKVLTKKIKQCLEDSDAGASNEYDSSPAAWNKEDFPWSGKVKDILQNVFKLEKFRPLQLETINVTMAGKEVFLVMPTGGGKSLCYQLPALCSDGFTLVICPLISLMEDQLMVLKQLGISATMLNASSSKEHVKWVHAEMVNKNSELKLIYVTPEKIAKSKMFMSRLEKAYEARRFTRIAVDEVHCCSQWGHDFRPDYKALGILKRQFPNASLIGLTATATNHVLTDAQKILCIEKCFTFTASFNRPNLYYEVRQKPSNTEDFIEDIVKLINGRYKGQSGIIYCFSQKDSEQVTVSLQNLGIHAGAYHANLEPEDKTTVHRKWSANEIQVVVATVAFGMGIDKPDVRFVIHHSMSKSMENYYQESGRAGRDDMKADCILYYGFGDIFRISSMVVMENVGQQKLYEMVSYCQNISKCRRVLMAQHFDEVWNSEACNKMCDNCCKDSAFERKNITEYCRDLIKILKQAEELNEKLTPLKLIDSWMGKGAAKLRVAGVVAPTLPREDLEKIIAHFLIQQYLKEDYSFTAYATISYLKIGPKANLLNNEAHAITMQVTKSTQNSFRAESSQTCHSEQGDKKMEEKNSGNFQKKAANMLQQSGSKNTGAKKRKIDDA
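RECQ1T1 50 nM; forked duplex (20 bp + 30-nt ss tails) 200 nM, ATP 2 mM final; pH 8.0, 2 mM MgCl2, 2.5 ug/ml poly(dI-dC); 15 min compound preincubation; discontinuous kinetic read over 2 h at RT.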
APE1 inh-1: qHTS Assay for Inhibitors of the Human Apurinic/apyrimidinic Endonuclease 1 (APE1). DNA repair nuclease/redox regulator APEX1 (Homo sapiens), P27695. recombinant APE1, TAMRA/BHQ-2 abasic DNA cleavage fluorescence. Potency, µM (top dose mostly 65.8 µM), inactives show at the top dose activity change, negative = inhibition, most hits filed as inhibitors. hit rate 0.35% among 350,000. AID 2517, 2012;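 further: plate controls were vehicle for no effect and reference inhibitor for full effect; nearly all actives have a fitted effect of over 55% in size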
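Measures dequenching upon AP-site incision of a 5'-TAMRA/3'-BHQ-2 THF-containing duplex, 50 nM; human APE1 0.75 nM after 15 min room-temperature exposure to compound; kinetic three-point read at one-minute spacing.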
ERG Ets-DNA blk: qHTS for Small Molecule Inhibitors of the ERG Ets/DNA interaction. hit rate 0.028% among 370,000. AID 624246, 2012. Transcriptional regulator ERG (Homo sapiens), P11308. fluorescence polarization, His-ERG Ets domain / labelled DNA. Potency, µM (top dose mostly 76.9 µM), for the others: at the top dose FP activity, negative = inhibition, usual class: inhibitors; active means well fitted inhibition curve with a large enough effect in the polarisation, with a control signal flat; inconclusive means small, poorly fitted or top-dose-only effect, or effect the other way, or a change in a side signal; inactive means no such curve, though single readings can be large or run the other way; the % refers to the polarisation;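 further: polarization taken with two DNA probes labelled with fluorescein and Texas red; % of control where 0% means no effect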
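His-tagged ERG Ets domain (1 uM in the protein solution; 300mM KCl, 50mM Tris-HCl, 1mM EDTA, 1mM DTT, pH 7.5) received compound, then a probe mix of 5 nM fluorescein-DNA and 100nM Texas-615-DNA. Fluorescence polarization was read for both dyes.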
APE1 dye cs: Counterscreen for APE1 Inhibitors: Fluorescent Dye Displacement Assay; hit rate 7% among 480; shares compounds with APE1 inh-1; Potency, µM (highest dose often 28.5 µM), for the others: at the highest dose activity change, negative = inhibition, usual class: inhibitors; DNA fluorescent dye displacement counterscreen, fluorescence;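 further: loss of thiazole orange fluorescence as the dye is displaced from duplex DNA; 0% = ThO with dsDNA and no compound and -100% = ThO without dsDNA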
EndoIV counter: Counterscreen for APE1 Inhibitors: qHTS Assay for Inhibitors of Endonuclease IV. hit rate 4% among 560. AID 2565, 2010. shares compounds with APE1 inh-1. Potency, µM (highest dose often 27.1 µM), for the others: top-dose activity change, negative = inhibition, hits mostly inhibitors. E. coli Endo IV, fluorogenic AP-site DNA cleavage;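 further: plate controls were uninhibited enzyme wells for no effect and no enzyme buffer wells for full effect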
APE1 inh-2: Confirmation qHTS Assay for Inhibitors of the Human Apurinic/apyrimidinic Endonuclease 1 (APE1) | shares compounds with APE1 inh-1 | purified APE1, fluorogenic abasic-site DNA cleavage | Potency, µM (highest dose often 57.1 µM), without a hit: at the top dose activity change, negative = inhibition, most hits filed as inhibitors | hit rate 44% among 750 | AID 2572, 2010; further: on the % scale 0 is the no-effect control and ±100 the full control effect; nearly all actives have a fitted effect of over 30% in size
APE1 FP: qHTS FP-Based Assay for Inhibitors of the Human Apurinic/apyrimidinic Endonuclease 1 (APE1); AID 2573, 2010; APE1 binding to TAMRA-labelled double-stranded DNA, fluorescence polarization displacement; shares compounds with APE1 inh-1; hit rate 7% among 480; Potency, µM (highest dose often 28.5 µM), without a hit: at the top dose activity, negative = inhibition, actives largely listed as inhibitors; further: on the % scale 0 is the no-effect control and ±100 the full control effect
Numbers without * were called inactive; i = inactive; ? = inconclusive; / = no result shown; ! = not confirmed by another sample; [ ] = dose if it differs, or a comment. Unless noted, the call rests on the fitted dose curve; in most records, active means well fitted curve in the direction sought with a large enough effect; inconclusive means small, poorly fitted or top-dose-only effect, or another doubt; inactive means no such curve, though single readings can be large; an effect the other way counts as inactive or inconclusive. Potency means the concentration at half of the fitted maximal effect.

SMILES | GCN5L2 inh | BLM inh | WRN inhibitor | RECQ1 inh | APE1 inh-1 | ERG Ets-DNA blk | APE1 dye cs | EndoIV counter | APE1 inh-2 | APE1 FP
O=c1cc(-c2ccccc2)oc2cc(O)c(O)c(O)c12 | -4% | 16µM*! | ? | 28µM* | 5.6µM* | 16% | 1µM* | 186%[57.1 µM] | 0.63µM* | 18%[57.1 µM]
CCCCC#Cc1ccccc1CC(=O)Nc1ccccc1 | -2% | -3% | -9% | -4% | 3% | 4% | / | / | ? | /
O=S(=O)(O)c1ccc2c(c1)-c1nc-2nc2[nH]c(nc3nc(nc4[nH]c(n1)c1ccc(S(=O)(=O)O)cc41)-c1ccc(S(=O)(=O)O)cc1-3)c1ccc(S(=O)(=O)O)cc21 | 0.63µM* | 1.6µM* | / | 0.56µM* | 0.32µM* | / | 0.56µM* | -93%[57.1 µM] | 0.05µM* | 0.14µM*
[N-]=[N+]=Nc1ccc(C(=O)CSC[C@H](NC(=O)CC[C@H](N)C(=O)O)C(=O)NCC(=O)O)cc1 | 7.9µM* | / | / | -5% | ? | / | / | -23%[57.1 µM] | -61% | /
Cc1ccc(NC(=O)CSc2nc(NS(=O)(=O)c3ccccc3)cc(=O)[nH]2)cc1 | -1%[0.501 µM] | ? | 50µM* | ? | ? | 3% | / | / | -38% | /
COc1ccnc(Oc2ccccc2)c1C(N)=O | -4% | -2% | -30% | i | -64% | -4% | -10% | 4% | -11%[24.4 µM] | ?
COc1ccc(/C=C2\SC(=S)N(C(Cc3ccccc3)C(=O)O)C2=O)cc1 (centres undefined) | -20% | -6% | ? | i | 0% | -1% | / | / | / | /
NC(=O)c1ccc2c(=O)n3c(-c4cc(Cl)c(N)c(Cl)c4)csc3nc2c1 | -4% | -7% | -35% | ? | -4% | 5% | / | / | -26% | /
CCC1CN2CCC1CC2[C@@H](NC(=S)Nc1cc(C(F)(F)F)cc(C(F)(F)F)c1)c1cccc2ccc(OC)cc12 (some centres undefined) | / | 2% | / | -3% | -4% | / | / | / | / | /
Cc1ccc(NC(=O)Cn2c(O)c(N=NC(=O)c3cc4ccccc4cc3O)c3ccccc32)cc1 | -18% | -20% | -20% | -19% | ? | 6% | / | / | / | /
O=C(Nc1nc2nccc(-c3ccccc3)n2n1)c1ccccc1 | -3% | -10% | -11% | -9% | -11% | 16% | / | / | -24% | /
COc1cc(-c2nc3nc[nH]n3c2Nc2ccc(C(C)C)cc2)ccc1O | -15% | -12% | / | / | / | -2% | / | / | / | /
CCSC1=N/C(=C\c2ccc(C(=O)O)cc2)C(=O)S1 | -3% | 3% | -23% | -12% | 1% | 2% | / | / | / | /
COc1ccc(/C=C/C(=O)NC(=S)Nc2ccc(C(=O)O)cc2)cc1 | -11% | -18% | -24% | 1% | -12% | 9% | / | / | -13% | /
O[C@@](CCN1CCCCC1)(c1ccccc1)C1CCCCC1 | 8%[21.4 µM] | -2%[21.4 µM] | / | 4%[25.9 µM] | -72%[21 µM] | / | -3% | 17% | 2%[24.4 µM] | ?
O=c1[nH]c(Cc2ccccc2)nc2scc(-c3ccccc3)c12 | -1% | -2% | -9% | -10% | ? | 4% | -3% | 3% | -6%[24.4 µM] | 0%
CCN(CC)S(=O)(=O)c1ccc(NC(=O)NCc2noc3ccc(C)cc23)cc1 | -23% | -6% | / | / | / | 2% | / | / | / | /
CCOC(=O)N1CCN(C(=O)c2c(O)c3cccc4c3n(c2=O)CC4)CC1 | -1% | -1% | 4% | 1% | 40µM* | -4% | -14% | 2% | -10%[24.4 µM] | -1%
CCC(=O)c1ccc(NC(C)=O)cc1O | 0% | -3% | -3% | -7% | 0% | 2% | / | / | / | /
C#CCn1c(=O)c2c(nc(/C=C/c3cccc(OC)c3)n2C)n(CCCO)c1=O | -20% | -1% | / | 0% | 2% | / | / | / | / | /
COc1cccc(C(=O)Nc2ccc(-c3nc4ccccc4s3)cc2Cl)c1 | -1% | -3% | / | / | / | 0% | / | / | / | /
Cc1ccc(/C=C2\SC(=S)N(c3cccnc3)C2=O)o1 | -7% | -14% | -9% | ? | 16µM* | 62% | ? | 5% | -10%[24.4 µM] | 6%
O=C(NN=C1c2ccccc2-c2ccccc21)c1ccccc1 | -5% | 55% | -9% | ? | 13µM* | -2% | / | / | -28% | /
COc1ccc(/C=C/C(=O)NCc2ccccn2)cc1 | -1% | 1% | -2% | -42% | 0% | -1% | / | / | / | /
Oc1c(Cl)cc(CN2CCCCC2)c2cccnc12 | -5% | 0% | / | / | 26% | / | / | / | / | /
Cc1nc(SCC(=O)O)c(C#N)c2c1CCCC2 | -12% | -2% | 45µM* | -27% | ? | 3% | / | / | ? | /
COc1ccc(C2=Nn3c(nnc3-c3ccccc3C(F)(F)F)SC2)cc1OC1CCCC1 | / | / | / | / | -4% | / | / | / | / | /
O=c1cc2c(=O)oc3cc(O)c(O)oc3c2c(O)c1O | -13% | -5% | ? | 4.5µM* | 0.35µM* | -19% | ? | 187% | 0.13µM* | 2%
O=C(CSc1nnc(COc2ccccc2Cl)o1)NC(=O)NCc1ccco1 | -10% | -30% | -8%[11.6 µM] | -17% | 11µM* | 5% | ? | -4% | 14µM* | 0%
CCc1c(O)nc(SCC(=O)NCc2ccco2)[nH]c1=O | 0% | 0% | -15% | -6% | -5% | -5% | / | / | / | /
